According to the OligoGym collection:
Further: reference of the scale not given here.

What follows are sequences tested against POP5 (assay: pooled miR-30 sensor sort-seq; sequence = guide strand). Details: shRNA.
For TATTAAATCTACTCTTAGCCAA, the sensor-assay potency score (higher = more potent) was -0.331.
Work on TGAATTAGGAACTTCTGACATG yielded a sensor-assay potency score (higher = more potent) of -0.611.
For TACAGAGTTCACAACCTGCAAC, the sensor-assay potency score (higher = more potent) was -0.95.
ATTAAATCTACTCTTAGCCAAG gave a sensor-assay potency score (higher = more potent) of -1.64.
TTCTTGTCACAGACTTCTGGAT was tested, and the sensor-assay potency score (higher = more potent) was -0.854.
TTGTTCTGTTCAACAAGTGGGC gave a sensor-assay potency score (higher = more potent) of -0.188.
Sequence TTCTGCATCGAAGTAGCACTAT has a sensor-assay potency score (higher = more potent) of -0.187.
With TTCATCAGTGCAGTTCTGCAAC the sensor-assay potency score (higher = more potent) was -0.521.
In the case of TAACTGAGTACTCCATTTCAAG, the sensor-assay potency score (higher = more potent) is reported as -1.58.
TACTGAATTAGGAACTTCTGAC showed a sensor-assay potency score (higher = more potent) of -0.267.
In the case of AAGATCAACAGCTGTCTCCTGT, the sensor-assay potency score (higher = more potent) is reported as 0.552.

The sequences below were run against POU2F2 in the same assay as above. Details: shRNA.
TTAGTGTCTGGTCCATTTCTTT was tested, and the sensor-assay potency score (higher = more potent) was -1.05.
Work on TTGATCTTTGTACTGGGGCCAG yielded a sensor-assay potency score (higher = more potent) of -0.786.
Work on TTCGCTAGAAAACTCTTCTCTA yielded a sensor-assay potency score (higher = more potent) of 0.465.
TTTCGGTGTCTGTGTGCTCTGA was tested, and the sensor-assay potency score (higher = more potent) was -0.406.
For TTAGACATTCTTATTTCTGGAG, the sensor-assay potency score (higher = more potent) was -0.093.
TTCGGTGTCTGTGTGCTCTGAT was tested, and the sensor-assay potency score (higher = more potent) was 0.743.
Sequence TTTGTCTCGATGCTGGTCCTCT has a sensor-assay potency score (higher = more potent) of -0.192.
Sequence TAGATTTGGTGTCGGTAGCAGG has a sensor-assay potency score (higher = more potent) of -0.991.
With TCTTCTTGCGTCTCCGGCCGGG the sensor-assay potency score (higher = more potent) was -0.79.
ATTTCTTTCGGTGTCTGTGTGC was tested, and the sensor-assay potency score (higher = more potent) was -0.0405.
For TTGGTGTCGGTAGCAGGCCTGG, the sensor-assay potency score (higher = more potent) was -1.3.
In the case of TTGAGTTTGCACATGTTCTTGA, the sensor-assay potency score (higher = more potent) is reported as 1.05.

The sequences below were run against PPARD in the same assay as above. Details: shRNA.
In the case of TTCTTCTTCTGAATCTTGCAGC, the sensor-assay potency score (higher = more potent) is reported as 0.0519.
TTGAACTTGACAGCAAATTCAA showed a sensor-assay potency score (higher = more potent) of -0.881.
For TTGCCGGTGAGGATGCTGCGGG, the sensor-assay potency score (higher = more potent) was -0.839.
For TAGCGTTGTGTGACATGCCCAG, the sensor-assay potency score (higher = more potent) was 0.138.
Work on TTGGAGATTGTTCAGACACTGA yielded a sensor-assay potency score (higher = more potent) of -0.713.
TTCGGTCTTCTTGATCCGCTGC gave a sensor-assay potency score (higher = more potent) of 0.435.
TTGACAGCAAATTCAAACTTAG gave a sensor-assay potency score (higher = more potent) of -0.865.
TCGTACTCCAGCTTCATGCGGA showed a sensor-assay potency score (higher = more potent) of -0.0495.
TTAAAGTTTCGTCAGTCTGTGT gave a sensor-assay potency score (higher = more potent) of -0.63.
Work on TTGATCCGCTGCATCATCTGGG yielded a sensor-assay potency score (higher = more potent) of -0.175.
TAAGAAAGGAGGACAGACGTGG showed a sensor-assay potency score (higher = more potent) of 0.523.
TTCTTCTGAATCTTGCAGCTGC showed a sensor-assay potency score (higher = more potent) of 0.468.

The sequences below were run against PPARGC1A in the same assay as above. Details: shRNA.
Sequence TAGTTGTCTAGAGTCTTGGAGC has a sensor-assay potency score (higher = more potent) of -1.01.
In the case of TTGTCTAGAGTCTTGGAGCTCC, the sensor-assay potency score (higher = more potent) is reported as 0.145.
For TTCGTCGTCAAAAACAGCTTGA, the sensor-assay potency score (higher = more potent) was -0.0941.
With TTACATTTGAATATTCTTGATT the sensor-assay potency score (higher = more potent) was 0.253.
